Columns and labels:
Assay in all cases: DAPPL (digital affinity profiling via proximity ligation, sequencing); 10 mM Tris-HCl pH 7.5, 50 mM NaCl, 1 mM DTT, 4% glycerol, room temperature, 30 min; GST-TFs on glutathione beads, 16-mer random dsDNA library, 0.1% formaldehyde crosslink after washing; high values mean tight binding
FLI1 = biological target: T1, FLI1 (Homo sapiens, UniProt Q01543 1-452); conditions: protein: recombinant; tags: N-terminal GST; dsDNA, one strand shown
T1 sequence: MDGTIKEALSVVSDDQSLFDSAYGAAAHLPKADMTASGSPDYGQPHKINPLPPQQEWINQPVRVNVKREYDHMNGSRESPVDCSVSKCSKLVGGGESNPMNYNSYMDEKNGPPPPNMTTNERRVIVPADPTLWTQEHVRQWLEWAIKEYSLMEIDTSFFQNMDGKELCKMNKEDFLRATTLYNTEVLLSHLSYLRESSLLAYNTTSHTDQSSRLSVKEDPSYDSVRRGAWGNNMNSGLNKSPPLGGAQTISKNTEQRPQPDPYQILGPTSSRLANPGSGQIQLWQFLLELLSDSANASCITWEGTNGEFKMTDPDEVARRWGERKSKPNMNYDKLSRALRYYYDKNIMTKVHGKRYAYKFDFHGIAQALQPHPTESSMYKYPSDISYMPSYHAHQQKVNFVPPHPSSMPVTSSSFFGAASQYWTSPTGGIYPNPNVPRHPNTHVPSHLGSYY
How it was run: (§1)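 A tag-only sample was pooled with DNA-barcoded human transcription factors that had been expressed in yeast as GST fusions and captured on glutathione beads. The pools were incubated for 30 min at room temperature with 200 nmole of a random double-stranded 16-mer DNA library in Tris/NaCl/DTT/glycerol buffer, then washed, crosslinked with 0.1% formaldehyde, proximity-ligated (BsaI/T4 ligase, 1 h, 37 °C), PCR-amplified and sequenced on an Illumina NextSeq500. Binding signal is each hexamer's read frequency for a factor divided by its frequency for the tag-only sample.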

GABPA = biological target: T2, GABPA (Homo sapiens, UniProt Q06546 1-454); conditions: protein: recombinant; tags: N-terminal GST; dsDNA, one strand shown
T2 sequence: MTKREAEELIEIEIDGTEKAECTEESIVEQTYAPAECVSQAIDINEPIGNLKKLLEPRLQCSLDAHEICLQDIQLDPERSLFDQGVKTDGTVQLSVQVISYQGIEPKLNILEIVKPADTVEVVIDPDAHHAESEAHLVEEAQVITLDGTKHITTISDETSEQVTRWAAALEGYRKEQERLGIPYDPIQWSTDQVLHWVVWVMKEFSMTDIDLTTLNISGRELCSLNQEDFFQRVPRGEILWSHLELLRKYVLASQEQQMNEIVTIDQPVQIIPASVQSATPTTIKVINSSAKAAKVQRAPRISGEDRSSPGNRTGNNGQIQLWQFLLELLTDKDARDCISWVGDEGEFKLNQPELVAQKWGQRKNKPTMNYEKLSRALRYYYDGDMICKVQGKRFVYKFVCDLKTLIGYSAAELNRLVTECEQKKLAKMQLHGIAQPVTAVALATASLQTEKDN
How it was run: as §1

ERG = biological target: T3, ERG (Homo sapiens, UniProt P11308 1-479); conditions: protein: recombinant; tags: N-terminal GST; dsDNA, one strand shown
T3 sequence: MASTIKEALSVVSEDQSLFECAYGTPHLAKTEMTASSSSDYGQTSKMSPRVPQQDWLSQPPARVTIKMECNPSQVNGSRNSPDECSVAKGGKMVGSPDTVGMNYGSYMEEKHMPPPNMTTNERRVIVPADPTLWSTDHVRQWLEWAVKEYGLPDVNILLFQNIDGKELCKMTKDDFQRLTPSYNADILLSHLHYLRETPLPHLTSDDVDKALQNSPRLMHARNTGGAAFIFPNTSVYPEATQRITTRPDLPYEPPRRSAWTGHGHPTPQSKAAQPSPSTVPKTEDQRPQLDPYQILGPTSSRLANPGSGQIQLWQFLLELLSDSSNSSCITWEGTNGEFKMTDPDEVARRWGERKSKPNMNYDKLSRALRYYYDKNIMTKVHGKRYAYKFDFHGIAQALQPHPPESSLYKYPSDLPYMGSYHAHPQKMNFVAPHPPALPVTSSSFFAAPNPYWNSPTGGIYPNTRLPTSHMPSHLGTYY
How it was run: as §1

ELF1 = ELF1 (Homo sapiens, UniProt P32519 1-619); conditions: protein: recombinant; tags: N-terminal GST; dsDNA, one strand shown
ELF1, sequence (P32519 whole entry): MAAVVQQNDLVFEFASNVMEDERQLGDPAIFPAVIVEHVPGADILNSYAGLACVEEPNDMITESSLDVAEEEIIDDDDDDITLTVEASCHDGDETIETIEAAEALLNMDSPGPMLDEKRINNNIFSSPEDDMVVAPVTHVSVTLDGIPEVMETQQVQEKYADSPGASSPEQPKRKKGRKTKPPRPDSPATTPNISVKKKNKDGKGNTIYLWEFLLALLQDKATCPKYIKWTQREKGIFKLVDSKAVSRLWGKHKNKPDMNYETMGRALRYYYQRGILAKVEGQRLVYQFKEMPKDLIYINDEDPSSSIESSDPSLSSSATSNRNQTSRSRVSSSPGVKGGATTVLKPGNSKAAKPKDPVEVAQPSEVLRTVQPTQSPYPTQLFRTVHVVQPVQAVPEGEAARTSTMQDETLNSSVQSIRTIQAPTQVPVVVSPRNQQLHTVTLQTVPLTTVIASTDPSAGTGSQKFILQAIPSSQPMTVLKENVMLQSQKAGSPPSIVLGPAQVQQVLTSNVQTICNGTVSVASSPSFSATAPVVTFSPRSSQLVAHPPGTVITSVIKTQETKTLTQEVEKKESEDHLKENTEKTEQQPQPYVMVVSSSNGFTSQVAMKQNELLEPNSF
How it was run: as §1

EHF = biological target: T4, EHF (Homo sapiens, UniProt Q9NZC4 1-300); conditions: protein: recombinant; tags: N-terminal GST; dsDNA, one strand shown
T4 sequence: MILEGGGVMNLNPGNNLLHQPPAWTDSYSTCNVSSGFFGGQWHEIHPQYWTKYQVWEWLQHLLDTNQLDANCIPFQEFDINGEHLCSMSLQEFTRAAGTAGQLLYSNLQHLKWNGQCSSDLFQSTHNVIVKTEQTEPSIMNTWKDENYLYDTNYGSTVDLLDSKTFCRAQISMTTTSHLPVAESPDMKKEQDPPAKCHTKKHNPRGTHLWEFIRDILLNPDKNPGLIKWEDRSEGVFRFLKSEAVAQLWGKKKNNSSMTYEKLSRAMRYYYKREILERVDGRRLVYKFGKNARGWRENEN
How it was run: as §1

SPI1 = SPI1 (Homo sapiens, UniProt P17947 1-270); conditions: protein: recombinant; tags: N-terminal GST; dsDNA, one strand shown
How it was run: as §1

SPIB = SPIB (Homo sapiens, UniProt Q01892 1-262); conditions: protein: recombinant; tags: N-terminal GST; dsDNA, one strand shown
SPIB, sequence (Q01892 whole entry): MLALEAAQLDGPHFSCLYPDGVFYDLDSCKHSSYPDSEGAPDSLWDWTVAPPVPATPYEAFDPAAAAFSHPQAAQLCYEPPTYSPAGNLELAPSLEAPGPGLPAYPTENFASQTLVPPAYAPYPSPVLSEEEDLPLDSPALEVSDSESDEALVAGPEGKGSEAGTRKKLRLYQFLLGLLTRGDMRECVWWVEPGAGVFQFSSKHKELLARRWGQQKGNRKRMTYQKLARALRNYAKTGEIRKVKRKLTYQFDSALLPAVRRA
How it was run: as §1

ELK3 = biological target: T5, ELK3 (Homo sapiens, UniProt P41970 1-407); conditions: protein: recombinant; tags: N-terminal GST; dsDNA, one strand shown
T5 sequence: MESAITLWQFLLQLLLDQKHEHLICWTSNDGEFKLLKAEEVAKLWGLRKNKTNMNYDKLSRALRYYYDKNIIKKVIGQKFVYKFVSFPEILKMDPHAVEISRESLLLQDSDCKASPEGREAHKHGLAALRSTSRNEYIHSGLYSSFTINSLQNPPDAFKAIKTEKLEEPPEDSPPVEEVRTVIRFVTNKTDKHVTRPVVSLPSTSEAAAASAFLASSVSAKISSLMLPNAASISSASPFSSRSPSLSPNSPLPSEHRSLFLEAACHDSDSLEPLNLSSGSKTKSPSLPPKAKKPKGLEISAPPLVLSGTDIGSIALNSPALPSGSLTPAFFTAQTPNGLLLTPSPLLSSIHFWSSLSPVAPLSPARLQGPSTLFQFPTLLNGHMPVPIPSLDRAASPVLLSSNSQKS
How it was run: as §1

FEV = biological target: T6, FEV (Homo sapiens, UniProt Q99581 1-238); conditions: protein: recombinant; tags: N-terminal GST; dsDNA, one strand shown
T6 sequence: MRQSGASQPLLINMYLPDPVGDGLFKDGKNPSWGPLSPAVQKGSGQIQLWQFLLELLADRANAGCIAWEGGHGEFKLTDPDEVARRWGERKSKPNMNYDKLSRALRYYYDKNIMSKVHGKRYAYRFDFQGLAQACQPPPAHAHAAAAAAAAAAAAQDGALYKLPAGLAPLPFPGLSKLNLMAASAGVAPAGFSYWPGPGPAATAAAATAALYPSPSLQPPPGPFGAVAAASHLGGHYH
How it was run: as §1

ETV5 = ETV5 (Homo sapiens, UniProt P41161 1-510); conditions: protein: recombinant; tags: N-terminal GST; dsDNA, one strand shown
ETV5, sequence (P41161 whole entry): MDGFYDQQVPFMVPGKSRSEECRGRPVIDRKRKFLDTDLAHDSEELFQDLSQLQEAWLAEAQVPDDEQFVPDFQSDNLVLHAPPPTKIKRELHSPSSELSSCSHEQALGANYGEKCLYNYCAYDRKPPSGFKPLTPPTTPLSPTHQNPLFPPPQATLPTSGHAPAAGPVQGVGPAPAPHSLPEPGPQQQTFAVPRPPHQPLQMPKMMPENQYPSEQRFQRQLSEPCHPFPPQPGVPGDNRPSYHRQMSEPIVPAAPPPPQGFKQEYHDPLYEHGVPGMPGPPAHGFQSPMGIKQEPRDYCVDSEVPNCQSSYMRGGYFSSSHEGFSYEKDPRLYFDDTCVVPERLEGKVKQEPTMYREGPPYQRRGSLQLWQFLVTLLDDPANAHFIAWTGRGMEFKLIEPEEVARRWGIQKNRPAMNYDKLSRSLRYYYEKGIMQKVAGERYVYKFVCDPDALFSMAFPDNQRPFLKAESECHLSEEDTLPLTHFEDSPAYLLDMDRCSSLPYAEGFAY
How it was run: as §1

HSF1 = HSF1 (Homo sapiens, UniProt Q00613 1-529); conditions: protein: recombinant; tags: N-terminal GST; chain copies: 3; dsDNA, one strand shown
HSF1, sequence (Q00613 whole entry): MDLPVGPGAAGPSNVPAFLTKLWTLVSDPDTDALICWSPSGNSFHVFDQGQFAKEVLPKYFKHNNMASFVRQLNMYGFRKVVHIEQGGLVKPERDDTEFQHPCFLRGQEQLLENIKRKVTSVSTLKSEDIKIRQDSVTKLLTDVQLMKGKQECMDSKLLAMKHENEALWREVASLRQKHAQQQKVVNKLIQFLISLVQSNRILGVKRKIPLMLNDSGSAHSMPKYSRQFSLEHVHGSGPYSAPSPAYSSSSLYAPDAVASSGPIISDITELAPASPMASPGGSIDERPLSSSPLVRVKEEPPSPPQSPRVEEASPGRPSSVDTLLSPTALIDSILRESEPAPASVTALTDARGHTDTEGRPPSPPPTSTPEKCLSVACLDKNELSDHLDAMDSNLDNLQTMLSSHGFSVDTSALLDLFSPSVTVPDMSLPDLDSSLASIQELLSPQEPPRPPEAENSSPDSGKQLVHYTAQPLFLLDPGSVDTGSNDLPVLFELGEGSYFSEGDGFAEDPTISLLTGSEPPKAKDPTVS
How it was run: as §1

ELF4 = ELF4 (Homo sapiens, UniProt Q99607 1-663); conditions: protein: recombinant; tags: N-terminal GST; dsDNA, one strand shown
ELF4, sequence (Q99607 whole entry): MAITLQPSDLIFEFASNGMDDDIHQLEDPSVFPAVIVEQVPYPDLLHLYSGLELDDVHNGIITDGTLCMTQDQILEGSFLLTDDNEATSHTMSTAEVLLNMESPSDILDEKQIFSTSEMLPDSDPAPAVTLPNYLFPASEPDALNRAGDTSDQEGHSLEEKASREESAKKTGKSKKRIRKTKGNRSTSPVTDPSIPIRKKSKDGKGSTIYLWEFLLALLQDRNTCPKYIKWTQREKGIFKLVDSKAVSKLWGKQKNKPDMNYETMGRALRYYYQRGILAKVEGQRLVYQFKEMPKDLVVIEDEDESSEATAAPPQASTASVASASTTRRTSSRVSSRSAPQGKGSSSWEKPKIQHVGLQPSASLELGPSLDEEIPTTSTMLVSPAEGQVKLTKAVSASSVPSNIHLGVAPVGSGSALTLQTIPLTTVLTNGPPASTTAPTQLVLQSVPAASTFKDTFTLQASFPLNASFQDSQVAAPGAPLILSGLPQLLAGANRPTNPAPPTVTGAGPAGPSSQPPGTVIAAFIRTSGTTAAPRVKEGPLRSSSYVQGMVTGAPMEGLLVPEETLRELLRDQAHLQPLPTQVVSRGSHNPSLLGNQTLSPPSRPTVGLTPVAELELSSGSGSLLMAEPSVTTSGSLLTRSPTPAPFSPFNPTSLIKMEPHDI
How it was run: as §1

ELK4 = biological target: T7, ELK4 (Homo sapiens, UniProt P28324-2 1-405); conditions: protein: recombinant; tags: N-terminal GST; dsDNA, one strand shown
T7 sequence: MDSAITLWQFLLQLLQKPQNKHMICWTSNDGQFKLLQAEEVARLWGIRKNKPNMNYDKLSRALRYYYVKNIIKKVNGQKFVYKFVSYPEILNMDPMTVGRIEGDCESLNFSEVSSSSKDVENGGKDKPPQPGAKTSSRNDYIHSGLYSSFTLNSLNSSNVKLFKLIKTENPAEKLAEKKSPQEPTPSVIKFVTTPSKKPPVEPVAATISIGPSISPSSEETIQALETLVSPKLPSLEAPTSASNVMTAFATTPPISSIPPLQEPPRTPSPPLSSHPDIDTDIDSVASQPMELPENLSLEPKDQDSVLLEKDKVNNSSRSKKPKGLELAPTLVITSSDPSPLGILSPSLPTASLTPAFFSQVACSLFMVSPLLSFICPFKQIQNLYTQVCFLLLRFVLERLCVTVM
How it was run: as §1

ETV2 = biological target: T8, ETV2 (Homo sapiens, UniProt O00321 1-342); conditions: protein: recombinant; tags: N-terminal GST; dsDNA, one strand shown
T8 sequence: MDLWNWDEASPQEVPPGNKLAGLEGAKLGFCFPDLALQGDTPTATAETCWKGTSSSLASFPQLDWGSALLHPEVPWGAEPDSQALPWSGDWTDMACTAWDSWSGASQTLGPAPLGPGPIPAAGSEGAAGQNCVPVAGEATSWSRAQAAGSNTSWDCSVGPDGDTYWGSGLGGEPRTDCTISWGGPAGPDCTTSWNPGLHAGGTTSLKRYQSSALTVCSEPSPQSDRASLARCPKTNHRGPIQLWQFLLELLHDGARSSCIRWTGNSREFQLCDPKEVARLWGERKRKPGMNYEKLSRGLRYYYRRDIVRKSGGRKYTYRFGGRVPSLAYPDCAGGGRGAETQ
How it was run: as §1

CRX = CRX (Homo sapiens, UniProt O43186 1-299); conditions: protein: recombinant; tags: N-terminal GST; dsDNA, one strand shown
CRX, sequence (O43186 whole entry): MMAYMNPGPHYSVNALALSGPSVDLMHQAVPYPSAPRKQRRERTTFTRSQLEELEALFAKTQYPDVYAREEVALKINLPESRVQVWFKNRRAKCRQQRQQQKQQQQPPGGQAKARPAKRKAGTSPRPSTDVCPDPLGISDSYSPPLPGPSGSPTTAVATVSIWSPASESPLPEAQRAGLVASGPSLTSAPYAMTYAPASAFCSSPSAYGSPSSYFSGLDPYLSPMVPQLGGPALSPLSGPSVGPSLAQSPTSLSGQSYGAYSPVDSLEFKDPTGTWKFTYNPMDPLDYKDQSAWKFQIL
How it was run: as §1

ELK1 = biological target: T9, ELK1 (Homo sapiens, UniProt P19419 1-428); conditions: protein: recombinant; tags: N-terminal GST; dsDNA, one strand shown
T9 sequence: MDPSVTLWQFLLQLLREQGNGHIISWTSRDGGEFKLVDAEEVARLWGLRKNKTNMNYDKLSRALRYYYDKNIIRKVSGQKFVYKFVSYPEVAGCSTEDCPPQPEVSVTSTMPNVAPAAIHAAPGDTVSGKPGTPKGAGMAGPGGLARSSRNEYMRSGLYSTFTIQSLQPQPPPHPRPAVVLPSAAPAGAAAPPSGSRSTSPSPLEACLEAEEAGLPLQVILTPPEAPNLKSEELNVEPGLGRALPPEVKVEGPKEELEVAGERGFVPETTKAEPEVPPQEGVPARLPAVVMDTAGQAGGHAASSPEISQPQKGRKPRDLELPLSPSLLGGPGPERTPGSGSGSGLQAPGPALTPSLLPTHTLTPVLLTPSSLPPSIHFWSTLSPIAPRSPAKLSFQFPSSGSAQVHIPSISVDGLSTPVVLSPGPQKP
How it was run: as §1

ETV1 = ETV1 (Homo sapiens, UniProt P50549 1-477); conditions: protein: recombinant; tags: N-terminal GST; dsDNA, one strand shown
ETV1, sequence (P50549 whole entry): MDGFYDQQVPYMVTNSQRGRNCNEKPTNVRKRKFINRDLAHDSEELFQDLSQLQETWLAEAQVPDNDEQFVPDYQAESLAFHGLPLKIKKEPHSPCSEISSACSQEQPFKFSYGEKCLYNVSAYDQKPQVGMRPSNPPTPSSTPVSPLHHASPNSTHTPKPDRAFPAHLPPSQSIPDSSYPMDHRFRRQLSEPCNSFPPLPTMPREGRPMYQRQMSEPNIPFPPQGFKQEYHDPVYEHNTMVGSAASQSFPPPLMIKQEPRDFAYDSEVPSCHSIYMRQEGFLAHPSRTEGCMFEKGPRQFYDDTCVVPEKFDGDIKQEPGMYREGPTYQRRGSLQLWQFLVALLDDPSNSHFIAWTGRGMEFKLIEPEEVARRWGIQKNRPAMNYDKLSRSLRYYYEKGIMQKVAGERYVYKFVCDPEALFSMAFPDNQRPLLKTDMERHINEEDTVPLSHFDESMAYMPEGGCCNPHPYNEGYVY
How it was run: as §1

GTTATC
binding signal (FLI1): 1.12 fold enrichment (6-mer frequency, TF over GST control)
binding signal (GABPA): 1.07 fold enrichment (6-mer frequency, TF over GST control)
binding signal (ERG): 1.1 fold enrichment (6-mer frequency, TF over GST control)
binding signal (ELF1): 1.09 fold enrichment (6-mer frequency, TF over GST control)
binding signal (EHF): 1.12 fold enrichment (6-mer frequency, TF over GST control)
binding signal (SPI1): 1.03 fold enrichment (6-mer frequency, TF over GST control)
binding signal (SPIB): 1.02 fold enrichment (6-mer frequency, TF over GST control)
binding signal (ELK3): 1.22 fold enrichment (6-mer frequency, TF over GST control)
binding signal (FEV): 1.05 fold enrichment (6-mer frequency, TF over GST control)
binding signal (ETV5): 1.12 fold enrichment (6-mer frequency, TF over GST control)
binding signal (HSF1): 1.03 fold enrichment (6-mer frequency, TF over GST control)
binding signal (ELF4): 1.04 fold enrichment (6-mer frequency, TF over GST control)
binding signal (ELK4): 1.22 fold enrichment (6-mer frequency, TF over GST control)
binding signal (ETV2): 1.21 fold enrichment (6-mer frequency, TF over GST control)
binding signal (CRX): 1.24 fold enrichment (6-mer frequency, TF over GST control)

TAGATC
binding signal (FLI1): 1.05 fold enrichment (6-mer frequency, TF over GST control)
binding signal (ELK1): 1.14 fold enrichment (6-mer frequency, TF over GST control)
binding signal (ERG): 1 fold enrichment (6-mer frequency, TF over GST control)
binding signal (ELF1): 1.06 fold enrichment (6-mer frequency, TF over GST control)
binding signal (EHF): 1.04 fold enrichment (6-mer frequency, TF over GST control)
binding signal (ELK3): 1.21 fold enrichment (6-mer frequency, TF over GST control)
binding signal (FEV): 1.06 fold enrichment (6-mer frequency, TF over GST control)
binding signal (ETV5): 1.06 fold enrichment (6-mer frequency, TF over GST control)
binding signal (HSF1): 1.49 fold enrichment (6-mer frequency, TF over GST control)
binding signal (ELF4): 1.13 fold enrichment (6-mer frequency, TF over GST control)
binding signal (ETV2): 1.2 fold enrichment (6-mer frequency, TF over GST control)
binding signal (CRX): 1.51 fold enrichment (6-mer frequency, TF over GST control)
binding signal (ETV1): 1.04 fold enrichment (6-mer frequency, TF over GST control)

— publication PMC7862700, “An all-to-all approach to the identification of sequence-specific readers for epigenetic DNA modifications on cytosine”
